The list is not random: actives were taken first. Their share in the collection is about 11%.
BAZ2B inh – inhibitors of human BAZ2B bromodomain | 4.4% of 360,000 active | AlphaScreen BAZ2B-H3K14Ac peptide displacement | Potency, µM (doses to about 114 µM), for inactives: at the top dose activity change, negative = inhibition, hits mostly inhibitors | Q9UIF8; note: potency is the fitted concentration of half-maximal effect; % is set by controls: 0 for no effect and ±100 for the full control effect; nearly all actives have a fitted effect of over 60% in size
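AlphaScreen luminescence quantifies BAZ2B engagement of H3K14Ac peptide; the protein and biotinylated peptide are both at 50 nM final, buffer PBS pH 7.4 with 0.01% Tween-20, all steps at room temperature.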
G9a block – inhibitors of human histone lysine methyltransferase G9a. 8.8% of 350,000 active. Q96KQ7. AID 504332. Potency, µM (doses to about 102 µM), without a hit: at the highest dose activity, negative = inhibition, most hits filed as inhibitors. G9a H3K9 monomethylation, AlphaScreen, 2 h; note: potency is the fitted concentration of half-maximal effect; % is set by controls: 0 for no effect and ±100 for the full control effect; nearly all actives have a fitted effect of over 75% in size
Target sequence (Q96KQ7 913-1193 limits assumed): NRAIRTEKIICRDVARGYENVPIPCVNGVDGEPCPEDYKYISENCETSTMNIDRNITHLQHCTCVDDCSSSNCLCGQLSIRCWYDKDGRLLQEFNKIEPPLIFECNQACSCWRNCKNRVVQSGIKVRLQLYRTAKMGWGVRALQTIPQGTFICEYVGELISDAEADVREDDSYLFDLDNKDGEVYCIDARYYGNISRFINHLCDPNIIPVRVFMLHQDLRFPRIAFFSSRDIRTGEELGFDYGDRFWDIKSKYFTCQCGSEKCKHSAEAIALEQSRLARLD
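Compounds were preincubated with 20 nM G9a for 15 min, after which biotinylated H3K9 peptide (500 nM) and SAM (20 uM) started a 2 h room-temperature reaction. Monomethylated product was quantified by antibody-based AlphaScreen chemiluminescence.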
L3MBTL1 block – L3MBTL1 (human) inhibition | AlphaScreen L3MBTL1–H3K9me1 peptide binding | Q9Y468 | AID 485360 | 0.66% of 230,000 active | Potency, µM (series often up to 57.1 µM), without a hit: at the highest dose activity, negative = inhibition, hits mostly inhibitors; note: potency is the fitted concentration of half-maximal effect; % is set by controls: 0 for no effect and ±100 for the full control effect; nearly all actives have a fitted effect of over 60% in size
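Read-out is AlphaScreen signal from streptavidin donor and nickel chelate acceptor beads (10 ug/mL final each) bridging L3MBTL1 (50 nM) and biotinylated K9-monomethylated H3(1-15) peptide (75 nM), after 30 min compound exposure at room temperature.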
HP1b chromo inh – inhibitors of HP1-beta chromodomain binding to methylated histone tails. 0.56% of 390,000 active. AID 540317. Potency, µM (titrated, usually from 114 µM), inactives show top-dose activity change, negative = inhibition, usual class: inhibitors. AlphaScreen HP1-beta / biotin-H3K9me3 peptide binding; note: potency is the fitted concentration of half-maximal effect; nearly all actives have a fitted effect of over 70% in size
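HP1-beta protein (50 nM final) preincubated 30 min at room temperature with biotinylated H3(1-18)K9me3 peptide (50 nM) in PBS pH 7.4, 0.01% Tween-20, then compound added for 30 min. AlphaScreen streptavidin donor/nickel chelate acceptor beads (10 ug/mL final), 30 min dark, luminescence read.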
PI5P4K alpha inh – inhibitors of human PI5P4K alpha; P48426; PI5P4Kalpha enzyme, ADP-Glo luminescence, 60 min; active compounds read low; max response, %; 1.2% of 330,000 active; active = max response of -50% or lower; inconclusive = between -30% and -50%; inactive = -30% or higher; note: value at the top dose of about 77 µM; % is set by controls: 0 for no effect and ±100 for the full control effect
Target sequence (P48426 whole entry, looked up): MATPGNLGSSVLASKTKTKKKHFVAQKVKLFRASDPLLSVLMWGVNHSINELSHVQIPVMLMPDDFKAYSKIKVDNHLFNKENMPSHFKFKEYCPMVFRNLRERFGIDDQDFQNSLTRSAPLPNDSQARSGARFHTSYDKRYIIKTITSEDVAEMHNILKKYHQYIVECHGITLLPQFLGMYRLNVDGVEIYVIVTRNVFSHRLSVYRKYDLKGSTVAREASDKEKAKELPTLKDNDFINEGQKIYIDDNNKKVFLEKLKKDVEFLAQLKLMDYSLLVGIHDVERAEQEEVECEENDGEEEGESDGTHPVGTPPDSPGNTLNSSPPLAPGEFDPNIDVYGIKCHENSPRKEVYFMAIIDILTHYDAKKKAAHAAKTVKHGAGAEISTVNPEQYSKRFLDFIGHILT
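ADP-Glo luminescence end-point after a 60 min room-temperature kinase reaction. PI5P4Kalpha and substrate in HEPES pH 7.4 buffer with EGTA, 0.1% CHAPS and 5% DMSO; ATP at 5 microM final.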
JMJD2A Tudor inh – inhibitors of human JMJD2A Tudor domain; O75164; AlphaScreen JMJD2A-Tudor / H3K4me3 peptide binding; Potency, µM (series often up to 114 µM), for inactives: top-dose activity change, negative = inhibition, most hits filed as inhibitors; 4.4% of 390,000 active; note: potency is the fitted concentration of half-maximal effect; % is set by controls: 0 for no effect and ±100 for the full control effect; nearly all actives have a fitted effect of over 50% in size
Starred values were filed as active, the others as inactive; u = inconclusive; x = not tested or not shown; [ ] = dose if it differs, or a comment. Unless noted, calls come from the whole dose curve; as a rule, active = well fitted inhibition curve with a large enough effect; inconclusive = small, poorly fitted or top-dose-only effect; inactive = no such curve, though single readings can be large or run the other way.

SMILES | BAZ2B inh | G9a block | L3MBTL1 block | HP1b chromo inh | PI5P4K alpha inh | JMJD2A Tudor inh
O=C(CSc1nc(-c2ccccc2)cn1-c1ccccc1F)Nc1ccc(F)cc1 | u | u | x | -9% | x | u
Cc1[nH]c2ccccc2c1-c1csc(NC(=O)CSCCO)n1 | u | 71µM* | x | -14% | 0 | u
COc1ccc(Br)cc1CN1C(=O)c2ccccc2C1C(=O)NC1CCCCCC1 (stereo not given) | -1% | 6%[59 µM] | x | 22% | x | -18%
COc1ccc(-n2c(CN3CCN(c4ccccn4)CC3)nc3ccc([N+](=O)[O-])cc3c2=O)c(OC)c1 | u | 32µM* | u | 3% | 4 | u
O=C(Cn1sc2ccccc2c1=O)Nc1ccc(Cl)cc1 | x | x | x | x | -82* | x
O=C(Nc1nnc(-c2ccccn2)o1)c1cccc(Cl)c1 | x | -6% | x | 27% | 0 | -28%
O=C(c1ccc([N+](=O)[O-])o1)N1CCN(c2nc3c(F)cc(F)cc3s2)CC1 | -35% | 45µM* | -5% | -20% | 3 | u
COc1cccc(NC(=O)CN(C)C(=O)/C=C/c2cn(Cc3ccccc3)nc2-c2cccnc2)c1 | -37% | -32% | -8% | 16% | 0 | -18%
COc1cc2nc(N(CCCN(C)C)C(=O)c3ccc(S(=O)(=O)N(C)C4CCCCC4)cc3)sc2cc1OC | -29% | 45µM* | -5% | -15% | -1 | -35%
CCCOc1ccc(C(=O)Nc2c[nH]c(=O)[nH]c2=O)cc1 | -3% | 1% | 6% | 31% | 1 | -10%
CC(=O)c1cccc(NC(=O)COC(=O)c2cccs2)c1 | -1% | 18% | u | 1% | -9 | u
Cc1ccc(NC(=O)CS(=O)c2ccccc2N)c(C)c1 (stereo not given) | -17% | 40µM* | x | 5% | 1 | -10%
Cc1ccc(CN(C(=O)COc2ccc(Br)cc2)C2CCS(=O)(=O)C2)o1 (stereo not given) | u | -8% | x | -8% | -16 | 25µM*
COc1ccc(C(C#N)N2CCC(c3ccccc3)=N2)cc1OC (stereo not given) | -3% | 18µM* | 8% | 39% | -13 | -15%
CCOC(=O)CSc1nc2sc3c(c2c(=O)n1CC)CCCC3 | 3% | u | x | 37% | x | -9%
COc1ccccc1N1CCN(CC2CN3C(=O)N(C)c4ccccc4C3=N2)CC1 (stereo not given) | x | -4%[59 µM] | x | x | x | x
Cn1c(C(=O)N2CCCC2)cc2c(=O)n(C)c3ccccc3c21 | -5% | 12% | x | 39% | 1 | -10%
O=C(Cn1c(=O)n(-c2ccccc2)c(=O)c2ccc(C(=O)NCc3ccc4c(c3)OCO4)cc21)Nc1ccc(F)c(Cl)c1 | x | 12%[59 µM] | x | 20% | x | -16%
NCC(=O)Nc1cccc(-c2nn3c(=O)cc(N4CCNCC4)nc3s2)c1 | x | x | x | x | x | -21%
COc1ccc(C(C(=O)NC2CCCC2)N(CCO)C(=O)Cn2nnc(-c3ccc(C)o3)n2)cc1OC (stereo not given) | -3% | 28µM* | x | 3% | 5 | -17%
O=C(CCS(=O)(=O)c1cccs1)Nc1ccc(C(=O)Nc2ccccc2F)cc1 | 0% | -47%[59 µM] | x | 26% | x | -6%
Clc1cccc(Nc2nc(N3CCOCC3)nc(N3CCOCC3)n2)c1 | -18%[57.1 µM] | 50µM* | x | 57% | 1 | -7%
COc1cc(C(=O)NCC(c2cccs2)N2CCc3ccccc32)cc(OC)c1OC (stereo not given) | 8% | -34% | u | -26% | 1 | u
c1ccc(-c2cn(C[C@H]3CC[C@@H]([C@@H]4CC[C@H](Cn5cc(-c6ccccn6)nn5)O4)O3)nn2)nc1 | 0.71µM* | u | 2.5µM* | 33% | 1 | 3.2µM*
Cc1nc(SCc2ccc(OCCC(C)C)cc2)n[nH]1 | -15% | 50µM* | 7% | 29% | 13 | -15%
SMILES | BAZ2B inh | G9a block | L3MBTL1 block | HP1b chromo inh | PI5P4K alpha inh | JMJD2A Tudor inh
O=C(NCc1n[nH]c(=S)n1-c1ccc(F)cc1)c1ccc(S(=O)(=O)N2CCCCC2)cc1 | 0% | 2.5µM* | x | 18% | -6 | u
O=C(CC1Nc2ccccc2NC1=O)NCCCN1CCCCCC1 (stereo not given) | -29% | -15%[59 µM] | 0% | 14% | 1 | 32µM*
CN(CCOCCOc1ccc2ccccc2c1)Cc1ccccc1 | -15% | 4%[59 µM] | x | 74% | 0 | -18%
CCc1cccc(C)c1NC(=S)NCCc1c(C)[nH]c2ccc(C)cc12 | 25µM* | 45µM* | -13% | u | 4 | 45µM*
COc1ccc2nc(NC(=O)C3CC(=O)N(c4ccc5c(c4)OCCO5)C3)sc2c1 (stereo not given) | -11% | 40µM* | -1% | 0% | -22 | -32%
CCOc1ccccc1CNC(=O)c1cccn1-c1nnc(N2CCCC2)s1 | -15% | 8%[59 µM] | x | 21% | x | -10%
O=C1CCCCC1Sc1nnc(Cc2cccs2)n1CCc1ccccc1 (stereo not given) | -8% | -25%[59 µM] | -9% | -23% | -30 | 79µM*
Cc1ccc(NS(=O)(=O)c2cccc(C(=O)NNC(=O)c3cccn3C)c2)c(C)c1 | 45µM* | x | x | -6% | -10 | u
Cc1ccc(NC(=O)CCCc2ccccc2)c([N+](=O)[O-])c1 | u | 3.2µM* | -16% | u | 11 | u
CC(=O)c1ccc(NC2c3ncccc3C(=O)N2Cc2ccc(F)cc2)cc1 (stereo not given) | u | x | -3% | 14% | x | -8%
O=C1NCCCc2c1oc1cc(Br)c(O)c(Br)c21 | -2% | 50µM* | 1% | -4% | x | -19%
Cc1ccc(CNC(=O)c2sc3nc4n(c(=O)c3c2C)CCCCC4)cc1 | -33% | u | x | 48% | x | -14%
COc1ccccc1-c1cncnc1Nc1ccccc1 | x | 2%[0.501 µM] | x | x | x | x
CC(C)(C)OC(=O)N1CCC(c2c(C(=O)N3CCN(Cc4ccccc4)CC3)cnn2-c2cccc(Cl)c2)CC1 | -8%[57.1 µM] | -33%[59 µM] | x | -3% | x | -33%
CCC(Sc1nc2ccc(N)cc2s1)C(=O)Nc1nccs1 (stereo not given) | -32% | 13µM* | x | 26% | -5 | 50µM*
Cc1ccc(C)c(NS(=O)(=O)c2c(C)ccc3nsnc23)c1 | 3% | -3%[59 µM] | -3% | 12% | -1 | -13%
COc1cccc(OCCOc2ccccc2[N+](=O)[O-])c1 | x | x | x | 103% | 2 | 40%
COc1cccc(/C=N/n2c(-c3n[nH]c4c3CCC4)n[nH]c2=S)c1O | -2% | 1.4µM* | 11% | u | -28 | 7.9µM*
CCN(CC)Cc1ccc(Nc2ccnc3cc(Cl)ccc23)cc1O | x | -33%[2.33 µM] | x | x | x | x
CC1=C(C(=O)N2CCOCC2)C(c2ccc(C)cc2)NC(=S)N1 (stereo not given) | -2% | 40µM* | 2% | 32% | -4 | -16%
NNc1nc2sc3c(c2c(=O)n1Cc1ccccc1)CCC3 | -23% | u | -30% | -18% | -74* | -32%
Cc1ccc2c(CC(=O)OCc3csc(C)n3)coc2c1 | 41% | 1%[59 µM] | 14% | 28% | x | 18%
CC(C)c1nc(=S)n(-c2ccccc2)[nH]1 | 0% | 10µM* | 1% | 22% | 3 | 6.3µM*
Cc1ccc(NC(=O)c2cccc(S(=O)(=O)N3CCc4ccccc4C3)c2)nc1 | 11% | 3%[0.501 µM] | 0% | 23% | -1 | -9%
CCc1ccc(-c2csc(NC(=O)Oc3ccccc3)n2)cc1 | -33% | 45µM* | -1% | -6% | 5 | -31%

Assay outcomes (PubChem BioAssay)
